# Compounds with a hit are over-represented: about 2.4% of the library has one in this group of screens.
# eIF4E-4G inh: eIF4E/eIF4G interaction inhibition in translation initiation; hit rate 0.37% among 220,000; P63073+Q04637; inhibition, % at 21.7 µM; TR-FRET eIF4E-eIF4GI(517-606) binding, 2 h;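 active means inhibition above about 30%, limit read from the data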;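 further: 0% = full FRET control wells and 100% = background wells lacking eIF4GI fragment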
# PABP FP inh: blocks human PABP binding to poly(A) RNA. P11940. fluorescence polarization. inhibition, % at 35 µM. hit rate 1% among 290,000;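 further: calls also rest on retests at 20 µM and on dose response follow-up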
# eIF4H inh: inhibitors of RNA binding by human eIF4H; Q15056; eIF4H fluorescence polarization binding assay; hit rate 0.94% among 290,000; inhibition, % at 35 µM; AID 2012;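 further: calls also rest on retests at 20 µM and on dose response follow-up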
# PABP1 MLLE inh: inhibitors of microRNA-mediated deadenylation, human PABP1 MLLE binding; inhibition, % at 20 µM; P11940; AID 588489; hit rate 0.36% among 360,000; GST-MLLE / FITC-PAM2 fluorescence polarization; in the data active means inhibition above about 35%, passing the limit was not always enough;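 further: plate controls were DMSO wells with GST-MLLE for no effect and wells lacking GST-MLLE protein for full effect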
# PfM18AAP inh-1: blocks P. falciparum M18 aspartyl aminopeptidase. recombinant PfM18AAP, H-Glu-NHMec fluorogenic cleavage. inhibition, % at 7.35 µM. hit rate 1.2% among 290,000;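 active means inhibition above the campaign mean inhibition over all tested compounds plus 3 SD, cut at about 28% in these data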;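 further: 0% = plate median of test compound wells and 100% = 2 mM ZnCl2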
# PERK inhibitor: inhibitors of human PERK kinase; hit rate 0.17% among 220,000; CHO PERK-DD fusion, SEAP luminescence translation reporter; AID 1416; Q9NZJ5; inhibition, % at 5.6 µM;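 active means inhibition above the mean inhibition of all tested compounds plus 3 SD, set separately per screening campaign, cut at about 2.9% in these data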;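 further: PERK kinase domain activated by AP20187 dimerizer at 100 nM; 0% = DMSO with dimerizer and 100% = rapamycin at 8.4 µM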
# PfM18AAP inh-2: PfM18AAP inhibition, confirmation; shares compounds with PfM18AAP inh-1; recombinant PfM18AAP, H-Glu-NHMec fluorogenic cleavage; hit rate 28% among 2,400; inhibition, % at 7.35 µM; AID 2170;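 active means mean inhibition over replicate wells above the hit cutoff set for the earlier primary screen, cut at about 29% in these data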;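 further: 0% = median of test compound wells and 100% = 2 mM ZnCl2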
# CTSL1 confirm: Cathepsin L (human) inhibition, confirmation | inhibition, % at 5.96 µM | shares compounds with PfM18AAP inh-1 | purified cathepsin L1, Z-Leu-Arg-MCA fluorescence | 2,400 tested, under 10 active;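 active means average inhibition across replicates above the hit cutoff set in the earlier primary screen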;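 further: 0% = median of test compound wells and 100% = Z-Phe-Ala-diazomethylketone 1 µM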
# Target sequence (P07711 whole entry, looked up): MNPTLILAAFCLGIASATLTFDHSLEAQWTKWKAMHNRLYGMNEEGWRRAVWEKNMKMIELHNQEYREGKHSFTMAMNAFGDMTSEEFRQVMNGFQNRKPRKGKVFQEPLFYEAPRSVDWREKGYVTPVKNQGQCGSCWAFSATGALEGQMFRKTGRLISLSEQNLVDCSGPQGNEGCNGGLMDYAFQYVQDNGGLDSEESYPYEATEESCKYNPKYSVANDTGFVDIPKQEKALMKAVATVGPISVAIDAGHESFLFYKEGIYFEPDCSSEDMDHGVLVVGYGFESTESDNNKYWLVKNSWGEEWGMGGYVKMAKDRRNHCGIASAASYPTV
# The depositor's hits bear a star; ? = inconclusive; / = not tested or not shown. Unless noted, how the calls were made is not given here.
SMILES,eIF4E-4G inh,PABP FP inh,eIF4H inh,PABP1 MLLE inh,PfM18AAP inh-1,PERK inhibitor,PfM18AAP inh-2,CTSL1 confirm
O=C(Cn1nnc(-c2cccc(C(F)(F)F)c2)n1)NC1CCCC1,-1,0,-8,1,-1,2,/,/
O=C(c1cccs1)c1ccccc1Cc1cccs1,/,/,/,-1,/,/,/,/
Cc1nc2ccccc2c(=O)n1/N=C/c1ccco1,0,1,6,-2,6,0,/,/
O=C(Nc1ccc(S(=O)(=O)N2CCCCC2)cc1)C1CCCN(C(=O)c2ccc(Cl)cc2)C1 (centres undefined),3,7,-7,-28,5,0,/,/
Cc1sc2nc(SCC(=O)NCc3ccco3)n(-c3ccccc3)c(=O)c2c1C,1,10,-10,7,10,0,/,/
Nc1nnc(-c2cc3ccccc3oc2=O)s1,1,-8,7,-18,2,0,/,/
CC1CCN(c2nc3nonc3nc2Nc2ccc(F)cc2)CC1,2,12,-10,4,3,0,/,/
CC1(C)CC(=O)C2=C(C1)Nc1ccccc1NC2c1cccc(F)c1 (centres undefined),/,0,6,10,11,/,/,/
COc1ccc(OCCC(=O)OCC(=O)NCc2ccco2)cc1,-1,25,32,-7,4,1,/,/
N#CC(=Nc1cccc(F)c1)C1=C(O)c2ccccc2C1=O,/,/,/,-9,/,/,/,/
CC(CCc1ccccc1)NC(=O)CN1CCSc2ccccc21 (centres undefined),5,-1,-4,15,4,0,/,/
O=C(Nc1ccc2ncccc2c1)c1ccccc1,/,/,/,-110,7,/,/,/
CCOc1cc(/C=N/Nc2nnc(C)n2N)ccc1OC(C)=O,/,-3,-11,-3,34*,/,-59,0
CSc1ccccc1NS(=O)(=O)c1ccccc1,-3,-1,-10,0,1,1,/,/
CNCc1ccccc1Sc1ccc(O)c(O)c1,23,17,36,40*,51*,1,70*,-5
CCc1ccccc1NC(=O)Nn1cnnc1,/,4,-9,-6,56*,/,38*,-6
Cc1snc2sc(C(=O)c3ccc(F)cc3)c(N)c12,-9,-7,-2,16,41*,1,-38,5
S=C(c1ccc(-c2ccc(Cl)c(Cl)c2)o1)N1CCOCC1,-2,-5,9,22,1,0,/,/
O=[N+]([O-])c1ccc(NNC(=S)Nc2ccccc2)cc1,-5,16,-2,3,39*,0,32*,-9
COCCN(CCOC)Cc1c(O)ccc2c1O/C(=C\c1ccco1)C2=O,/,86*,91*,70,38*,/,-41,0
CC(Sc1ccc2nnc(-c3ccc(F)cc3)n2n1)C(=O)O (centres undefined),14,-5,-4,1,2,1,/,/
COCCN(C(=S)Nc1c(C)cc(C)cc1C)C(C)c1cccnc1 (centres undefined),-2,-3,-5,-2,49*,0,9,-8
COC(=O)C1=C(C(=O)c2ccccc2)C(c2cccs2)n2nnnc2N1 (centres undefined),1,1,-4,-3,55*,0,-29,-3
O=C(CCl)NC(Cc1ccccc1)C(=O)OCC(=O)c1ccc(-c2ccccc2)cc1 (centres undefined),/,/,/,-16,/,/,/,/
O=C(CSc1ncccn1)Nn1cnnc1,-2,4,-4,6,46*,1,44*,-4
SMILES,eIF4E-4G inh,PABP FP inh,eIF4H inh,PABP1 MLLE inh,PfM18AAP inh-1,PERK inhibitor,PfM18AAP inh-2,CTSL1 confirm
Cc1ccc(C(=O)OCC(=O)NCc2ccco2)cc1,7,6,-1,3,4,0,/,/
Cc1cc2oc(=O)sc2cc1NS(=O)(=O)c1ccccc1,/,-8,0,8,36*,/,-30,0
COC(=O)CCC(=O)Nc1sc(C)c(C)c1C(N)=O,21,5,8,24,43*,2,18,3
CCOC(=O)CN1NC2(CCCC(C)C2)NC1=S (centres undefined),1,-1,-14,7,43*,-1,-52,-1
C(=N\Nc1ccc2nncn2n1)/c1ccccn1,-2,-12,5,-6,41*,1,-5,-5
CC1CN(C2=NC(=O)/C(=C/c3ccncc3)S2)CC(C)O1 (centres undefined),0,0,3,-4,-1,2,/,/
CN(C)/C=C/c1[nH]c(=O)[nH]c(=O)c1[N+](=O)[O-],-2,16,12,-6,3,-1,/,/
OCCCNC(=S)Nc1ccc(Br)cc1Cl,10,-1,-4,14,7,1,/,/
O=C(Nn1c(O)c(C=C2N=c3ccccc3=N2)sc1=S)c1ccccc1,2,32,27,3,56*,0,-4,-2
CCOc1ccc(S(=O)(=O)/N=C(/Nc2ccc(C)c(S(=O)(=O)N3CCOCC3)c2)c2ccccc2)cc1,/,/,/,6,/,/,/,/
COc1ccc(/C=N/Nc2nn3cnnc3c3ccccc23)cc1,-6,-4,-2,-15,38*,1,-48,3
CCn1c(SCC(=O)c2ccc(O)c(O)c2)nnc1-c1ccccc1OC,1,11,6,-1,42*,0,23,2
Cc1ccc(NC(=O)c2cc(-n3cnnc3)ccc2Cl)cc1,6,4,-8,-2,-1,1,/,/
COC(=O)\C(C(C)=O)=C(/C=C/C=C/N(C)C)N(C)C,2,?,?,22,-1,-1,/,/
S=c1nc(-c2ccccc2Cl)[nH][nH]1,0,-5,-7,26,49*,0,2,-1
CN(C)S(=O)(=O)c1cccc(NC(=O)COC(=O)/C=C/c2ccco2)c1,3,-7,86,-14,1,0,/,/
CCn1c(CSc2nc3ccccc3s2)nnc1SCC(=O)c1ccc(O)c(O)c1,-1,9.9*,52*,-57,49*,-1,30*,1
O=C1C=C(NNC(=O)c2cccnc2)CC(c2ccco2)C1 (centres undefined),3,-21,?,45*,35*,1,-29,9
COC(=O)c1ccc(OC(=O)c2ccccc2F)cc1,5,1,-2,/,13,1,/,/
CCOC(=O)c1c(/N=C/c2cc([N+](=O)[O-])ccc2O)sc(C)c1C,-3,3,44,23,26,1,/,/
CC1(C(=O)Nc2cccc(OC(F)(F)F)c2)Cc2c(-c3cccc(C(N)=O)c3)ccnc2O1 (centres undefined),/,/,/,1,/,/,/,/
CC1(C)Cc2c(sc3ncn4c(=S)[nH]nc4c23)CO1,3,-13,14,26,43*,0,30*,-1
Oc1[nH]c(=S)sc1C=C1N=c2ccccc2=N1,-3,7,-8,-17,23,1,/,/

# High-throughput results deposited in PubChem BioAssay by several laboratories.
